PDI inh – PDI (human) enzyme inhibition; P07237; PDI insulin aggregation turbidity, A650, 90 min; inhibition, % at 10 µM; hit rate 0.052% among 350,000; AID 588391;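 active = mean inhibition across replicates of 30% or more, whatever share of single replicates reach that level; inconclusive = mean inhibition below 30% while every single replicate reaches 30%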
ALR inh – inhibitors of human sulfhydryl oxidase ALR; purified ALR, DTT oxidation, H2O2 HRP-luminol luminescence; hit rate 3.8% among 290,000; inhibition, % (no concentration beside the values); AID 485317;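 active = mean replicate inhibition above about 79%, with every replicate also reaching it, limit read from the data; inconclusive = only one of the two criteria met; inactive = mean below limit and not every replicate reaching it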
Target sequence (P55789 whole entry, looked up): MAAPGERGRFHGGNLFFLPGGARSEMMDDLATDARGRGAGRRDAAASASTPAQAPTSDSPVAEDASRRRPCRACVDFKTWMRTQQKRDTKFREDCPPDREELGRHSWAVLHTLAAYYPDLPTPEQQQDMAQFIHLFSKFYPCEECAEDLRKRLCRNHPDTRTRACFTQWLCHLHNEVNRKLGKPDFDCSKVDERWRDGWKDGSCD
ERp5 block – inhibitors of human ERp5; Q15084; ERp5 insulin aggregation, absorbance 650 nm, 90 min; inhibition, % at 9.99 µM; hit rate 0.05% among 350,000;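 active = mean replicate inhibition above about 25%, with every replicate also reaching it, limit read from the data, passing the limit was not always enough; inconclusive = only one of those two criteria met; inactive = neither criterion met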
Target sequence (Q15084 whole entry, looked up): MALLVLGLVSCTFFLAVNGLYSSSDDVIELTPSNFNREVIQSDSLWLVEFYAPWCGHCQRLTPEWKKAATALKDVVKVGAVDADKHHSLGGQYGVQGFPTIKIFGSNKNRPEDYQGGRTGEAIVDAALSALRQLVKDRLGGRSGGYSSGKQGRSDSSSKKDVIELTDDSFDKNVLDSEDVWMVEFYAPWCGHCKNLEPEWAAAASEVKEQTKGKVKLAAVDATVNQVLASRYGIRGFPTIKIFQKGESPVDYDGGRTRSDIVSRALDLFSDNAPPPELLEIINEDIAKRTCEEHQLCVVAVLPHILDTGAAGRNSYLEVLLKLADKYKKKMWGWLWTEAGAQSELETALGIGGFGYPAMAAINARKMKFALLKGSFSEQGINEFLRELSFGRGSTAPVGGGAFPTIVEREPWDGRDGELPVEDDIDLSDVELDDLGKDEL
PglD inh – blocks C. jejuni PglD acetyltransferase activity; purified PglD enzyme, DTNB colorimetric CoA detection; inhibition, % at 12.5 µM; hit rate 0.098% among 360,000; AID 602405; in the data active = inhibition above about 16%, passing the limit was not always enough; inconclusive = no clear call, values can overlap the other calls
NRP1-CendR mod – alters CendR peptide binding to human NRP-1; O14786; FAM-RPARPAR peptide binding to NRP-1, fluorescence polarization; inhibition, % at 25 µM; hit rate 0.85% among 360,000;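 active = inhibition or corrected inhibition above about 18%, plus a signal ratio from 0.5 to 1.5, limit read from the data, passing the limit was not always enough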
ARNT TACC3 PPI – disrupts binding between human ARNT and TACC3; Q9Y6A5; AlphaScreen His-ARNT PAS-B/GST-TACC3 binding, luminescence; TACC3 fragment carries E629A point mutation; inhibition, % at 9.99 µM; hit rate 0.66% among 390,000; AID 623870;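 active = mean inhibition of replicates at least 50% and at least half of replicates each reaching 50%; inconclusive = half or more replicates reach 50% but mean below 50%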
Each line names hits and unclear results; the compound was inactive in the other large screens. The sample as a whole holds a higher share of hits than the screen did.

CCN(CCNC(=O)CCCn1nc(C)n2c(cc3sccc32)c1=O)c1ccccc1	ALR inh 98 (no result: PDI inh)
COc1cccc(CN(C)S(=O)(=O)c2ccc3c(c2)OCCO3)c1	NRP1-CendR mod 19 (no result: ALR inh)
CC(Nc1ccc2c(c1)OCCO2)C(=O)Nc1ccc2c(c1)OCO2 (stereo unspecified)	ALR inh 95.8 (no result: PglD inh)
CC(C)(O)[C@@H]1CC(=O)[C@]2(C)[C@H](CC[C@@]3(C)[C@H](c4ccoc4)OC(=O)[C@H]4O[C@]432)[C@@]1(C)/C=C\C(=O)O	NRP1-CendR mod 26
CCC(C)Nc1nc2c(c(=O)n(C)c(=O)n2C)n1Cc1cccc(C)c1 (stereo unspecified)	ALR inh 97 (no result: ERp5 block)
COc1ccc([C@H]2/C=C\CN(C(=O)CC(C)(C)C)[C@@H](C)C(=O)N2Cc2ccc(F)cc2)cc1	none
CC(C(=O)NC1CCCC1)N(C(=O)c1snc(C(N)=O)c1N)c1ccc2c(c1)OCCO2 (stereo unspecified)	ALR inh 96 (no result: ERp5 block)
CCCNC(=O)Nc1ccc2c(c1)C(=O)N(C)C[C@@H](OC)[C@H](C)CN(C(=O)c1ccccc1F)[C@@H](C)CO2	none (no result: PDI inh, ALR inh, NRP1-CendR mod)
CCOC(=O)c1c(NC(=O)CC)sc(C(=O)N2CCCCC2)c1C	none (no result: ERp5 block)
CCN1CCC(N2CCN(c3ccc(F)cc3)CC2)CC1	ALR inh 97.3
CCCNC(=O)C[C@@H]1CC[C@H]2[C@@H](COc3ccc(NC(=O)c4cc(C)on4)cc3C(=O)N2C)O1	none (no result: PDI inh, ALR inh, NRP1-CendR mod)
COc1cc(-c2nc3ccccn3c2/N=C/c2ccc(F)cc2)ccc1O	ALR inh 95
CCc1nnc(N2C(=O)c3ccc(Oc4ccc([N+](=O)[O-])cc4)cc3C2=O)s1	ALR inh 92.6 (no result: PglD inh)
COc1cc(CN(CC2CCCO2)C(=O)c2ccco2)cc(OC)c1OC (stereo unspecified)	none
C[C@H](CO)N1C[C@H](C)[C@@H](CN(C)C(=O)c2ccncc2)Oc2ncc(C#CC3CCCCC3)cc2C1=O	none (no result: PDI inh, ALR inh, NRP1-CendR mod)
Cc1cccc(NC(=O)Nc2ccc3c(c2)C(=O)N(C)[C@H]2CC[C@H](CC(=O)NCc4ccccc4Cl)O[C@@H]2CO3)c1	none (no result: PDI inh, ALR inh, ERp5 block, NRP1-CendR mod, ARNT TACC3 PPI)
CCC1(O)C(=O)OCc2c1cc1n(c2=O)Cc2cc3cc(O)ccc3nc2-1 (stereo unspecified)	NRP1-CendR mod 45 (no result: PDI inh, ALR inh)
Cc1cc2c(cc1C)NC(c1cccnc1)C1=C(CC(C)(C)CC1=O)N2 (stereo unspecified)	ALR inh 93.9 (no result: ERp5 block)
COc1ccc(-n2cc(-c3ccc(OC)c(OC)c3)[nH]c2=S)cc1	none (no result: ALR inh, PglD inh)
C[C@H](CO)N1C[C@H](C)[C@H](CN(C)Cc2ccc(Oc3ccccc3)cc2)OCc2cn(nn2)CCCC1=O	none (no result: PDI inh, ALR inh, NRP1-CendR mod)
O=[N+]([O-])c1ccc(/C([O-])=C(/C(=S)Nc2ccccc2F)[n+]2ccccc2)cc1	none
COc1cc(/C=C2/C(=O)N(c3ccc(Br)cc3)N=C2C)cc(OC)c1OC	none (no result: ALR inh)
COc1cccc(NC(=S)NNC(=O)Cn2nc([N+](=O)[O-])cc2C)c1	NRP1-CendR mod 29.7 (no result: PglD inh)
Cc1ccccc1S(=O)(=O)N1CC(=O)N2[C@H](CO)[C@H](c3ccc(C#Cc4ccccc4)cc3)[C@@H]2C1	none (no result: PDI inh, ALR inh, PglD inh, NRP1-CendR mod, ARNT TACC3 PPI)
COc1cc2c(cc1OC)C(c1ccc3c(c1)OCO3)C1=C(CC(C)(C)CC1=O)N2 (stereo unspecified)	ALR inh 98.5 (no result: ERp5 block, PglD inh)
CCCN1CCC(=O)N([C@H](CSc2ccc(OC)cc2)c2ccccc2)CC1	ALR inh 98.0
O=C1COc2ccc(C(=O)COC(=O)CCc3ccc(S(=O)(=O)N4CCOCC4)cc3)cc2N1	NRP1-CendR mod 35 (no result: ERp5 block)
COc1ccc(C2c3ccc(O)cc3Oc3ncn4nc(-c5cccnc5)nc4c32)cc1OC (stereo unspecified)	PDI inh 41 (no result: PglD inh)
O=C(NCCN1CCN(c2ccccc2)CC1)C1CCCN(S(=O)(=O)c2cnc[nH]2)C1 (stereo unspecified)	ALR inh 97 (no result: ERp5 block)
CC(/C=C/c1ccccc1)=N\NC(=O)CCc1ccccc1	NRP1-CendR mod 24 (no result: PglD inh)
COc1ccc(-c2nc(CS(=O)CC(=O)N3CCN(C)CC3)c(C)o2)cc1 (stereo unspecified)	ALR inh 99
Cc1ccnc(NC(c2ccccn2)c2c(C)[nH]c3ccccc23)c1 (stereo unspecified)	ALR inh 98 (no result: PglD inh)
COc1cc(/C=C2\SC(N3CCC(C)CC3)=NC2=O)ccc1O	ALR inh 90
O=C(NC1CC1)c1ccc(S(=O)(=O)NC2CCCCCC2)cc1	none (no result: ERp5 block)
O=C(CSc1nc2ccccc2c(=O)n1-c1ccc(F)cc1)Nc1ccc(Cl)c(S(=O)(=O)N2CCOCC2)c1	none (no result: PglD inh)
CCOC(=O)C[C@H]1c2cc(F)ccc2S(=O)(=O)N1c1ccccc1	none
O=C(CNC(=O)c1cccs1)OCC(=O)c1ccccc1	none
CNC(=S)N1N=C(c2ccc(Br)cc2)CC1c1ccc(Br)cc1 (stereo unspecified)	none (no result: ERp5 block)
CC(=O)c1ccc(NC(=S)N2CCCC2)cc1	none
O=C1C(=O)N(c2ccc(O)cc2)C(c2ccccc2[N+](=O)[O-])/C1=C(\O)c1ccccc1 (stereo unspecified)	ALR inh 85
Cc1ccc(NC(=S)NNC(=O)Cn2nc([N+](=O)[O-])cc2C)cc1	ALR inh 84.7
CC(=O)Nc1ccc(NC(=O)CSc2nnc(C)c(=O)n2N)cc1	ALR inh 98
CCNC(=S)Nc1ccc(Cl)cc1	none
CCN1C(=O)/C(=C2\SC(=S)N(CCCOC)C2=O)c2ccccc21	none (no result: ERp5 block)
O=C(O)c1ccccc1Nc1cccc(C(F)(F)F)c1	none (no result: ALR inh)
Cc1ccc(NC(=O)CCC(=O)N2CCN(S(=O)(=O)c3ccc(C)cc3)CC2)cc1	NRP1-CendR mod 45
C[C@H](CO)N1C[C@H](C)[C@H](CN(C)S(=O)(=O)c2ccc(F)cc2)Oc2ccc(NC(=O)NC3CCCCC3)cc2CC1=O	none (no result: PDI inh, ALR inh, NRP1-CendR mod)
COC(=O)c1ccc(CSc2nc(C(F)(F)F)c3c(c2C#N)CCC3)o1	ALR inh 98.0 (no result: ERp5 block)
CCOC(=O)c1ccc2ncc(C(=O)OCC)c(NCCN(C)C)c2c1	NRP1-CendR mod 60
CN(C)/C=N/c1nc(-c2ccc3c(c2)OCO3)cs1	ALR inh 97.5 (no result: ARNT TACC3 PPI)
Cc1ccc(SC[C@H](c2ccccc2)N2CCN(CC(C)C)CCC2=O)cc1	NRP1-CendR mod 32.7 (no result: ALR inh, ERp5 block)
COC(=O)c1ccccc1NC(=S)NC(=O)c1ccccc1C	ALR inh 97.4 (no result: ERp5 block)
COc1ccc2c3c([nH]c2c1)[C@H](CO)N(S(C)(=O)=O)CC31CCN(CC2CC2)CC1	none (no result: PDI inh, ALR inh, PglD inh, NRP1-CendR mod, ARNT TACC3 PPI)
CN(c1ccccc1C(=O)N1CCN(c2cccc(Cl)c2)CC1)S(C)(=O)=O	none (no result: ERp5 block)
c1ccc2c(c1)CC(N1CCCCC1)c1ccccc1S2 (stereo unspecified)	NRP1-CendR mod 41 (no result: PglD inh)
COc1ccccc1N(Cc1ccccc1)S(=O)(=O)c1cccc(C(=O)O)c1	none (no result: PglD inh)
CC(=O)NCCCc1c[nH]c2ccc(Cl)cc12	ALR inh 98 (no result: ERp5 block)
CCC(=O)Nc1ccc2c(c1)C(=O)N(C)C[C@@H](OC)[C@H](C)CN(C(=O)NC(C)C)[C@@H](C)CO2	none (no result: PDI inh, ALR inh, NRP1-CendR mod)
Cc1ccc(F)cc1S(=O)(=O)N[C@@H]1CCN(C(=O)c2ccc(OC(C)C)cc2)C1	none (no result: PDI inh, ALR inh, NRP1-CendR mod)
O=C(COc1ccccc1F)OCC(=O)c1ccc([N+](=O)[O-])cc1	ALR inh 79.2 (no result: ARNT TACC3 PPI)
O=C(O)c1[nH]c2ccccc2c1NS(=O)(=O)Cc1ccccc1	ALR inh 99 (no result: ERp5 block)
CO[C@@H]1CN(C)C(=O)c2cc(NC(=O)c3ccccc3)ccc2OC[C@H](C)N(CC2CC2)C[C@H]1C	none (no result: PDI inh, ALR inh, ERp5 block, NRP1-CendR mod)
CCOC(=O)Cn1nc(C)c(-c2ccccc2)c1N	none (no result: ERp5 block)

Compound activity as filed in PubChem.
